Compounds without any hit were thinned out: in the full panel of roughly 83,000, 20% have a hit.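 Cells were grown in 96-well plates and exposed to the test compound at a single concentration for 48 hours; results are reported as percent growth, with values below 10 considered active.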 Unmarked numbers belong to inactive results. Calls of active or inactive are those of the source.

Some test systems named below: SK-MEL-2 melanoma; EKVX NSCLC; SN12C renal; UO-31 renal; TK-10 renal; ACHN renal; CAKI-1 renal; A498 renal; CCRF-CEM leukemia; MOLT-4 leukemia; SR leukemia; RPMI-8226 leukemia; OVCAR-8 ovarian; OVCAR-5 ovarian; OVCAR-4 ovarian; SK-OV-3 ovarian; IGROV1 ovarian; OVCAR-3 ovarian; HS 578T breast; NCI/ADR-RES ovarian.
Assay in all cases: NCI-60 one-dose screen, 48 h (100 = growth as untreated, 0 = no growth, -100 = all killed)
What all share (conditions): 10 µM unless noted

In the case of `O=C1NCCS(=O)(=O)/C1=C\C=C\c1cccc(C(F)(F)F)c1`, the growth in the test on SK-MEL-2 melanoma is 54.8%; in the test with EKVX NSCLC, 82.3%; in the test on SN12C renal, 24.3%; with UO-31 renal it was 26.8%; in the test with TK-10 renal, 33.6%; with ACHN renal, 12.7%. Besides, the growth was 55.4% in the test with CAKI-1 renal; 56.9% with A498 renal; 0.774% (active) in the test with CCRF-CEM leukemia; 8.72% (active) in the test with MOLT-4 leukemia; 6.61% (active) in the test on SR leukemia; -7.36% (active) in the test with RPMI-8226 leukemia. In addition, the growth with OVCAR-8 ovarian was 20.4%; in the test with OVCAR-5 ovarian, 48.4%; in the test on OVCAR-4 ovarian, 53.4%; in the test with SK-OV-3 ovarian it was 85.8%; in the test with IGROV1 ovarian, 35.5%; in the test on OVCAR-3 ovarian it was 22.2%. For the same compound, the growth in the test with HS 578T breast was 51.1%; in the test with NCI/ADR-RES ovarian, -37.5% (active).
As for `COc1ccc(C(=O)/C=C/c2ccc(C)cc2)cc1S(N)(=O)=O`, the growth with SK-MEL-2 melanoma is 87.1%; with EKVX NSCLC, 81%; in the test on SN12C renal, 6.38% (active); in the test on UO-31 renal it was 37.4%; with TK-10 renal, 73.1%; with ACHN renal, 55.8%. Besides, the growth in the test with CAKI-1 renal was 73.6%; in the test on A498 renal, 82.7%; with CCRF-CEM leukemia, 23.7%; with MOLT-4 leukemia, 15.9%; in the test with SR leukemia it was 5.31% (active); with RPMI-8226 leukemia, 35.8%. Besides, the growth in the test with OVCAR-8 ovarian is 29.3%; in the test with OVCAR-5 ovarian, 77%; in the test on OVCAR-4 ovarian, 84.1%; in the test with SK-OV-3 ovarian it was 114%; with IGROV1 ovarian, 28%; in the test with OVCAR-3 ovarian it was 39.2%. In addition, the growth was 84.9% in the test with HS 578T breast and 51.7% with NCI/ADR-RES ovarian.
In the case of `c1ccc(-c2nc(N3CCNCC3)c3oc(-c4ccccc4)nc3n2)cc1`, the growth in the test with SK-MEL-2 melanoma is -34.1% (active); with EKVX NSCLC it was -68.4% (active); in the test on SN12C renal, -82.1% (active); in the test on UO-31 renal, -99.8% (active); in the test with TK-10 renal it was -71.3% (active); in the test on ACHN renal it was -100% (active). The growth was -94% (active) with CAKI-1 renal; 88.2% in the test with A498 renal; -31.1% (active) in the test on CCRF-CEM leukemia; -24.9% (active) in the test on MOLT-4 leukemia; -1.84% (active) in the test with SR leukemia; -32.6% (active) in the test on RPMI-8226 leukemia. In addition, the growth is -25.1% (active) in the test with OVCAR-8 ovarian; -82% (active) with OVCAR-5 ovarian; -88.2% (active) in the test on OVCAR-4 ovarian; -46% (active) in the test on SK-OV-3 ovarian; -88.8% (active) in the test with IGROV1 ovarian; -53.4% (active) in the test with OVCAR-3 ovarian. Further, the growth with HS 578T breast is -60.7% (active); in the test with NCI/ADR-RES ovarian it was -48.8% (active).
Regarding `CC(=O)OCCOc1cc(Cl)c(Cl)cc1Cl`, the growth is 89.9% in the test on SK-MEL-2 melanoma; 78.4% in the test on EKVX NSCLC; 102% in the test on SN12C renal; 89.1% with UO-31 renal; 106% in the test on TK-10 renal; 103% in the test with ACHN renal. For the same compound, the growth with CAKI-1 renal was 96.5%; in the test with A498 renal, 82.8%; with CCRF-CEM leukemia, -63.4% (active); in the test with MOLT-4 leukemia, 107%; in the test with SR leukemia, 97.2%; in the test with RPMI-8226 leukemia, 93.3%. Moreover, the growth is 103% with OVCAR-8 ovarian; 90.6% with OVCAR-5 ovarian; 108% with OVCAR-4 ovarian; 107% in the test with SK-OV-3 ovarian; 130% in the test with IGROV1 ovarian; 118% with OVCAR-3 ovarian. Besides, the growth is 103% in the test on HS 578T breast and 105% in the test on NCI/ADR-RES ovarian.
`COC(=O)c1nc(-c2ccc(C)cc2)oc1N1CCOCC1`: the growth was 106% in the test on SK-MEL-2 melanoma; 92.8% in the test with EKVX NSCLC; 93.1% in the test with SN12C renal; 83.7% in the test with UO-31 renal; 81.6% in the test on TK-10 renal; 102% in the test with ACHN renal. Besides, the growth was 90.3% in the test on CAKI-1 renal; 77.4% with A498 renal; 85% in the test with CCRF-CEM leukemia; 80.8% with MOLT-4 leukemia; 80.3% in the test with SR leukemia; 88% in the test with RPMI-8226 leukemia. Moreover, the growth was 107% in the test with OVCAR-8 ovarian; 88.1% with OVCAR-5 ovarian; 109% in the test with OVCAR-4 ovarian; 94.9% with SK-OV-3 ovarian; 89.5% in the test on IGROV1 ovarian; 107% with OVCAR-3 ovarian. For the same compound, the growth was 108% in the test with HS 578T breast and 96.7% in the test on NCI/ADR-RES ovarian.
On to `COc1ccc(-n2c(=O)n(-c3ccc(-c4nc5ccc(F)cc5s4)cc3)c(=O)c3cccnc32)cc1`, for which the growth was 103% in the test with SK-MEL-2 melanoma; 91.6% in the test on EKVX NSCLC; 100% with SN12C renal; 75.6% in the test with UO-31 renal; 119% with TK-10 renal; 103% in the test on ACHN renal. Also, the growth was 85.3% in the test on CAKI-1 renal; 98.2% in the test on A498 renal; 102% in the test on CCRF-CEM leukemia; 97.7% in the test on MOLT-4 leukemia; 104% in the test with SR leukemia; 91.6% in the test with RPMI-8226 leukemia. Also, the growth in the test on OVCAR-8 ovarian is 93.1%; in the test with OVCAR-5 ovarian, 108%; in the test with OVCAR-4 ovarian, 104%; in the test on SK-OV-3 ovarian it was 86.6%; in the test on IGROV1 ovarian, 90.5%; in the test with OVCAR-3 ovarian, 106%. In addition, the values for the growth with HS 578T breast and with NCI/ADR-RES ovarian were 101% and 103%, respectively.
For `O=C(O)COc1ccc(F)cc1`, the growth is 99.6% in the test with SK-MEL-2 melanoma; 103% with EKVX NSCLC; 98.1% in the test on SN12C renal; 91.6% with UO-31 renal; 91.4% in the test on TK-10 renal; 111% with ACHN renal. In addition, the growth with CAKI-1 renal was 94.7%; in the test with A498 renal it was 97.4%; in the test with CCRF-CEM leukemia it was 104%; in the test with MOLT-4 leukemia it was 101%; in the test on SR leukemia, 103%; with RPMI-8226 leukemia, 97.5%. The growth is 102% in the test with OVCAR-8 ovarian; 109% with OVCAR-5 ovarian; 116% in the test with OVCAR-4 ovarian; 108% in the test on SK-OV-3 ovarian; 107% with IGROV1 ovarian; 107% in the test with OVCAR-3 ovarian. Besides, the figures for the growth in the test on HS 578T breast and in the test with NCI/ADR-RES ovarian were 128% and 101%, respectively.

The values above are taken from PubChem BioAssay (NCI).
